What all share (experiment): NCI-60 one-dose screen, 48 h (100 = growth as untreated, 0 = no growth, -100 = all killed)
The subject of one assay is NCI-H23 lung. As to conditions: 10 µM.
A further assay has as its system NCI-H226 lung. As to conditions: 10 µM.
The next assay has as its system NCI-H322M lung. Particulars: 10 µM.
Another assay relates to HOP-62 NSCLC. Particulars: 10 µM.
In a further assay the test system is NCI-H460 lung. As to conditions: 10 µM.
The test system of a further assay is HOP-92 NSCLC. As to conditions: 10 µM.
In the next assay the test system is NCI-H522 lung. As to conditions: 10 µM.
Another assay concerns A549/ATCC NSCLC. Particulars: 10 µM.
A further assay concerns 786-0 renal. Particulars: 10 µM.
A further assay concerns COLO 205 colon. Particulars: 10 µM.
A further assay concerns DU-145 prostate. Particulars: 10 µM.
The next assay has as its system K-562 leukemia. As to conditions: 10 µM.
The subject of another assay is MALME-3M melanoma. As to conditions: 10 µM.
Another assay relates to MDA-MB-231 breast. As to conditions: 10 µM.
For a further assay, the system named is RXF 393 renal. Particulars: 10 µM.
Another assay concerns SF-268 CNS. As to conditions: 10 µM.
Another assay deals with SF-295 CNS. As to conditions: 10 µM.
The test system of a further assay is SF-539 CNS. Particulars: 10 µM.
For a further assay, the system named is UACC-257 melanoma. Particulars: 10 µM.
A further assay relates to M14 melanoma. Particulars: 10 µM unless noted.

Molecules are shown by their SMILES. About 83,000 compounds went through this panel and 20% of them were active in at least one assay; those are over-represented in the sample as a whole.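 Plates (96-well) were seeded with cells, treated with compound at one concentration, and incubated for 48 hours before percent growth was determined.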 A number with no mark means an inactive call. The source made the active and inactive calls. The calls were made as follows: active = growth percent below 10; inactive = the rest.

Regarding `O=C(O)c1ccccc1.[Ag]`, the growth is 99.3% in the assay on NCI-H23 lung; 104% in the assay with NCI-H226 lung; 109% with NCI-H322M lung; 108% with HOP-62 NSCLC; 100% in the assay with NCI-H460 lung; 107% with HOP-92 NSCLC. Also, the growth is -25.1% (active) in the assay on NCI-H522 lung; 54% with A549/ATCC NSCLC; 108% with 786-0 renal; 25.8% with COLO 205 colon; 105% in the assay on DU-145 prostate; 90.3% in the assay with K-562 leukemia. The growth is 119% in the assay with MALME-3M melanoma; 89% in the assay with MDA-MB-231 breast; 106% in the assay with RXF 393 renal; 97.1% with SF-268 CNS; 99.7% in the assay on SF-295 CNS; 106% in the assay with SF-539 CNS. The growth was 93.6% in the assay on UACC-257 melanoma and 96.4% with M14 melanoma.

Take `COc1ccc2oc(-c3ccc(Cl)cc3)c(N3CCN(C)CC3)c2c1`: the growth was 73.6% in the assay on NCI-H23 lung; 91% in the assay on NCI-H226 lung; 113% in the assay with NCI-H322M lung; 51.9% in the assay with HOP-62 NSCLC; -62.6% (active) with NCI-H460 lung; -17.1% (active) in the assay with HOP-92 NSCLC. Moreover, the growth in the assay with NCI-H522 lung was -78.2% (active); in the assay on A549/ATCC NSCLC it was 39.6%; in the assay with 786-0 renal it was 27.2%; in the assay on COLO 205 colon, -72.5% (active); in the assay on DU-145 prostate, 24.3%; in the assay with K-562 leukemia, -24.7% (active). The growth with MALME-3M melanoma is 121%; in the assay with MDA-MB-231 breast, 0.119% (active); with RXF 393 renal it was 28%; in the assay with SF-268 CNS, 37.2%; in the assay with SF-295 CNS, -54.5% (active); in the assay with SF-539 CNS, -6.28% (active). Moreover, the figures for the growth with UACC-257 melanoma and in the assay on M14 melanoma were 22% and -66% (active), respectively.

With `O=S(=O)(c1cc(Cl)ccc1O)c1cc(Cl)ccc1O`, the growth was 84.6% with NCI-H23 lung; 78.1% with NCI-H226 lung; 106% in the assay with NCI-H322M lung; 83.7% with HOP-62 NSCLC; 85.1% in the assay on NCI-H460 lung; 6.03% (active) with HOP-92 NSCLC. Besides, the growth in the assay on NCI-H522 lung was 63.9%; with A549/ATCC NSCLC it was 81.3%; in the assay on 786-0 renal it was 86.7%; with COLO 205 colon it was 105%; with DU-145 prostate it was 100%; with K-562 leukemia it was 62.1%. The growth in the assay with MALME-3M melanoma is 95.7%; in the assay with MDA-MB-231 breast, 95.4%; with RXF 393 renal, 102%; with SF-268 CNS, 88.2%; in the assay on SF-295 CNS it was 85.2%; in the assay on SF-539 CNS it was 86.6%. Besides, the values for the growth in the assay with UACC-257 melanoma and in the assay with M14 melanoma were 35.1% and 75.8%, respectively.

Consider `CC[C@@]1(OC(=O)CN(C)C)C(=O)OCc2c1cc1n(c2=O)Cc2cc3c(N)cccc3nc2-1`, for which the growth with NCI-H23 lung is -26.7% (active); in the assay on NCI-H226 lung, -13.4% (active); with NCI-H322M lung, -18.6% (active); with HOP-62 NSCLC, -5.79% (active); in the assay on NCI-H460 lung, -5.75% (active); with NCI-H522 lung it was -26% (active). Also, the growth in the assay on A549/ATCC NSCLC is 4.76% (active); in the assay on 786-0 renal, 0.893% (active); with COLO 205 colon, 17.5%; in the assay on DU-145 prostate, 4.87% (active); in the assay on K-562 leukemia, 9.06% (active); in the assay with MALME-3M melanoma it was -23.9% (active). Besides, the growth was 27.7% with MDA-MB-231 breast; -23.4% (active) in the assay with RXF 393 renal; 8.15% (active) in the assay with SF-268 CNS; -7.04% (active) in the assay with SF-295 CNS; -30.9% (active) in the assay on SF-539 CNS; -35.4% (active) in the assay on UACC-257 melanoma. In addition, the growth in the assay with M14 melanoma is -40.1% (active).

Take `N#CC(=C1C=CC(=NO)C=C1)c1ccccc1`: the growth in the assay with NCI-H23 lung is 35.3%; with NCI-H226 lung, 44.5%; in the assay with NCI-H322M lung it was 66.3%; in the assay on HOP-62 NSCLC it was 6.93% (active); with NCI-H460 lung, 1.48% (active); in the assay on HOP-92 NSCLC it was -7.52% (active). Besides, the growth with NCI-H522 lung was 39%; with A549/ATCC NSCLC, 34%; in the assay on 786-0 renal, 6.67% (active); with COLO 205 colon, 30.4%; in the assay with DU-145 prostate, -66.7% (active); with K-562 leukemia, 11.9%. Moreover, the growth in the assay with MALME-3M melanoma was 59.1%; in the assay with MDA-MB-231 breast, -4.14% (active); in the assay on SF-268 CNS it was -24% (active); with SF-295 CNS, 19.6%; in the assay on SF-539 CNS, -58.7% (active); in the assay on UACC-257 melanoma, 65.6%. Besides, the growth in the assay with M14 melanoma was -36.5% (active).

With `ClCCn1c(CCl)nc2ccc(Cl)cc21`, the growth was -17.1% (active) in the assay with NCI-H23 lung; 99.5% in the assay with NCI-H322M lung; 0.311% (active) with NCI-H460 lung; -57.2% (active) in the assay with HOP-92 NSCLC; -73.2% (active) with NCI-H522 lung; -12.5% (active) in the assay with A549/ATCC NSCLC. Further, the growth in the assay with 786-0 renal is -59.9% (active); in the assay with DU-145 prostate it was -59.3% (active); with K-562 leukemia, -23.7% (active); in the assay with MALME-3M melanoma, -64.3% (active); in the assay on MDA-MB-231 breast, -61.7% (active); with RXF 393 renal, -73.9% (active). Moreover, the growth with SF-268 CNS was -69.2% (active); in the assay on SF-295 CNS, 25.3%; in the assay on SF-539 CNS, -43.9% (active); with UACC-257 melanoma, 70.3%; in the assay with M14 melanoma, -83.3% (active).

As for `S=C1SCN(CCc2ccccc2)CN1CCc1ccccc1`, the growth was 96.5% with NCI-H23 lung; 99.4% in the assay with NCI-H226 lung; 86.5% in the assay on NCI-H322M lung; 87.6% with HOP-62 NSCLC; 108% in the assay on NCI-H460 lung; 58.6% in the assay on NCI-H522 lung. The growth is 90.8% in the assay on A549/ATCC NSCLC; 117% with 786-0 renal; 99.2% in the assay on COLO 205 colon; 93% in the assay with DU-145 prostate; 55.8% with K-562 leukemia; 87.3% in the assay on MALME-3M melanoma. Further, the growth in the assay with MDA-MB-231 breast is 99.3%; with RXF 393 renal it was 91.8%; in the assay on SF-268 CNS it was 106%; in the assay on SF-295 CNS, 93.4%; in the assay with SF-539 CNS it was 115%; in the assay on UACC-257 melanoma, 71.6%. Further, the growth in the assay on M14 melanoma was 120%.

The record behind these values is PubChem BioAssay (NCI).
